Screens (PubChem)
aSyn 5UTR act: Activators working through SNCA 5'UTR binding (MLPCN) | activity score, % (tested at 7.5 µM), hits read low | AID 1814 | alpha-synuclein 5'UTR reporter, activators screen | 300,000 compounds, 7.1% hits; in the data active means activity score below about -60%
Active calls of the source: *. Only a sample is shown.

SMILES | aSyn 5UTR act
CN(C)c1ccc(-c2ccccc2)nn1 | -148*
Cc1cc(C(=O)CSc2ccccc2)cc(C)c1O | -160*
Fc1ccc(-c2cnc(-c3cccs3)o2)cc1 | -148*
C=CCc1ccc(OCc2ccc(C(=O)OC)o2)c(OC)c1 | -121*
COc1c(OC(C)=O)ccc(/C=C/c2ccc3cccc(OCc4ccccc4)c3n2)c1[N+](=O)[O-] | -129*
CCCCCCCCn1ccc(=N)cc1 | 62
O=C(OCc1ccccc1)N1CCc2ccccc21 | -119*
CNS(=O)(=O)c1cc2c3c(cccc3c1)C(=O)NC2=O | 71
O=c1c(C=NCc2ccccc2)c(NCc2ccccc2)nc2ccccn12 | -66*
O=C(N/N=C/C=C/c1ccccc1)c1cc2c(ccc3ccccc32)o1 | -80*
CC(=O)NCCNC(=O)c1ccc(CSc2ccc(Cl)cc2)cc1 | -132*
Cc1nnsc1C(=O)N/N=C/c1ccc2ccccc2c1O | 120
O=C(Nc1nc2cc3c(cc2s1)OCCO3)C1=COCCO1 | 99
C/C(=N\NC(=O)C1=NNC(=O)C1C)c1cccs1 (configuration not stated) | -81*
Cn1nc(C(=O)Nc2ccc(S(=O)(=O)NCc3ccco3)cc2)c2ccccc2c1=O | -96*
COc1cccc(NC(=O)Nc2ccc3c(c2)OCO3)c1 | -111*
COc1cc(/C=C2\COC/C(=C\c3cc(OC)c(OC)c(OC)c3)C2=O)cc(OC)c1OC | 103
CCN1CCCC(OC(=O)c2cc(-c3ccc(C)cc3)nc3ccccc23)C1 (configuration not stated) | -94*
Cn1c(S(=O)(=O)Cc2ccc(Cl)cc2)nc2ccccc21 | -65*
CCOc1ccc(/C=C/C(=O)c2ccccc2)cc1OC | -112*
CC(C)c1ccc(C(=O)NN2C(=O)C3CCCCC3C2=O)cc1 (configuration not stated) | -85*
CCOC(=O)Nc1nnc(-c2cccc(OC)c2)s1 | -83*
COc1cc2nc(N(C)C)nc(N)c2cc1OC | -78*
Cc1nnsc1SCCNC(=O)Nc1ccc(Cl)cc1 | -98*
N#CC1=C2Sc3ccccc3N2CCCC1=O | -171*
SMILES | aSyn 5UTR act
CCn1cc(Br)c(C(=O)Nc2ccccc2C(=O)OC)n1 | -88*
CC1(c2ccccc2)CC(c2ccccc2)=Nc2ccccc2N1 (configuration not stated) | -104*
COc1ccc2nc(Nc3ccc4c(c3)OCO4)sc2c1 | -160*
O=C(Nc1ccc(Cl)cn1)C1COc2ccccc2O1 (configuration not stated) | -137*
CCOC(=O)N1CCN(C(=O)CSc2nnc(-c3ccc(C(C)(C)C)cc3)o2)CC1 | -73*
O=C(COC(=O)C1COc2ccccc2O1)NC(=O)NC1CCCC1 (configuration not stated) | -73*
Brc1ccc(/C=C/C=N/Nc2nc3ccccc3s2)cc1 | -73*
COc1ccc(/C=C2\SC(=S)N(CCC(=O)NC3C=CS(=O)(=O)C3)C2=O)cc1 (configuration not stated) | 66
Cc1cc(C)c(S(=O)(=O)Nc2ccc3c4c(cccc24)CC3)c(C)c1 | 106
CSc1ccccc1OCc1cc(C(=O)N(C)Cc2ccc3nsnc3c2)no1 | -160*
COc1ccc(N=C2NC(=O)/C(=C/c3ccco3)S2)cc1 | -127*
COc1ccccc1-c1noc(-c2ccncc2)n1 | -74*
Cc1cc(/C=c2/sc3nc4ccccc4n3c2=O)c(C)n1-c1ccccn1 | 88
C/C(=N\NC(=O)c1cc(-c2cccnc2)nc2ccccc12)c1ccc(O)cc1O | 105
Cn1cccc1/C=C1\Cc2ccccc2C1=O | -142*
CCN1CCN(Cc2ccccc2NC(=O)Nc2ccc(C)cc2)CC1 | -170*
CN(C)S(=O)(=O)c1ccc2nc(NC(=O)c3cccnc3)sc2c1 | -68*
COc1ccccc1NS(=O)(=O)c1cccc(C(=O)NC2CCN(Cc3ccccc3)CC2)c1 | 83
Fc1ccc(-c2csc(-c3ccccn3)n2)cc1F | -112*
C/C(=C\C(=O)c1ccccc1)NCc1ccc(F)cc1 | -64*
CSc1ccc(CC(=O)N2CCC(n3nccc3NC(=O)C3CC3)CC2)cc1 | -116*
O=[N+]([O-])c1ccc(C2=NN(c3ccccc3)C(c3ccco3)C2)cc1 (configuration not stated) | -75*
O=C(COc1ccc2ccccc2c1)N1CCCC1 | -68*
Oc1c(Cl)cc(Cl)cc1C=Nc1ccc2c(c1)OCCO2 | -63*
COc1ccc(C(=S)NC2CCCCC2)cc1 | -80*
SMILES | aSyn 5UTR act
c1ccc(-c2n[nH]c(-c3ccccn3)n2)cc1 | -114*
N#C/C(=C\c1cccs1)C(=O)NCC1CCCO1 (configuration not stated) | -66*
Cc1cccc(-n2cc(-c3ccc([N+](=O)[O-])cc3)[nH]c2=S)c1 | -80*
COc1ccc(NC(=O)CN(C)C(=O)/C=C/c2ccc(S(=O)(=O)N3CCCCCC3)cc2)cc1 | 59
O=C(Oc1ccc(NC2=C(Cl)C(=O)c3ccccc3C2=O)cc1)c1ccc([N+](=O)[O-])cc1 | -109*
Cc1ccc(-c2cc(C(=O)N3CCN(c4ccc(F)cc4)CC3)c3ccccc3n2)o1 | -96*
O=C(Nc1ccccc1)Nc1ccc(Cl)nc1Cl | -93*
C(=N\Nc1nc2ccccc2[nH]1)/c1ccncc1 | -147*
COc1cc(OC)cc(-c2cc3nc(C)c(CCC(=O)NCc4ccccc4)c(C)n3n2)c1 | 75
Cn1c(CN2CCCC2)nc2cc(NC(=O)c3ccco3)ccc21 | -116*
CCOC(=O)COc1ccccc1C1Nc2ccccc2C(=O)N1c1cccc(Cl)c1 (configuration not stated) | -107*
COC(=O)c1ccc(N)nc1 | -79*
COc1ccc(OCCCC(=O)Nc2ccc3c(c2)OCCO3)cc1 | -132*
N#CC(c1cccc(Cl)c1)c1ccc2c(C(F)(F)F)cc(C(F)(F)F)nc2n1 (configuration not stated) | 97
COc1ccc(C(=O)Nc2ccc(/C(C)=N/NC(=O)c3ccccc3O)cc2)cc1OC | -69*
COc1ccc(Sc2cnn(-c3ccccc3)c(=O)c2Cl)cc1 | -73*
Cn1cnnc1SCc1ccc(-c2ccc(Br)cc2)o1 | -72*
Clc1ccsc1-c1csc(-c2cccnc2)n1 | -85*
Cc1[nH]c2ccccc2c1/C=C/c1nc2ccccc2c(=O)n1CCO | -62*
COc1cc(/C=N/n2cnnc2)ccc1OCc1ccc(C)cc1 | -100*
O=C(CSc1nnc(-c2ccc(Cl)cc2)o1)N1CCOCC1 | -154*
Cc1ccc(C(=O)NCc2ccc3c(c2)CCO3)cc1C | -96*
CN(C)CCn1c(NC(=O)c2ccc(Cl)cc2)nc2ccccc21 | -239*
Cc1ccccc1NC(=O)N1CCCC(c2nc(-c3ccc(C(C)C)cc3)no2)C1 (configuration not stated) | -205*
CC(=O)c1c(C)[nH]c(C(=O)N2CCN(c3cc(Cl)ccc3C)CC2)c1C | 57
SMILES | aSyn 5UTR act
CC(C)(C)C1CCC(=O)N(CCOc2ccccc2)CC1 (configuration not stated) | -101*
Nc1ccc2nc3c(=O)n(C4CCCCC4)c(=O)[nH]c3nc2c1 | -130*
O=C(Nc1ccccc1Cl)c1csc(-c2cccnc2)n1 | -70*
O=C1CCCN1CCCNc1ncnc2c1cnn2-c1ccc(Cl)cc1 | -152*
CCOc1nc(C)ccc1-c1noc(-c2ccco2)n1 | -79*
CCOC(=O)c1ccc(-c2ccc(/C=N/NC(=O)c3cncc(Br)c3)o2)cc1 | -164*
N/C(=N\OC(=O)c1cc(Br)ccc1Cl)c1cccnc1 | -215*
COCCNC(=S)N1CCC(C(=O)c2ccc3c(c2)OCCO3)CC1 | -75*
Cc1ccccc1C(=O)Oc1ccc(-c2csnn2)cc1 | -68*
CC(=O)c1ccc(N/N=C2/CCCNC2=O)cc1 | -74*
c1ccc2[nH]c(SCCN3CCOCC3)nc2c1 | -78*
COc1ccc(NC(=O)c2coc(C)c2)cc1 | -115*
